Measurements: the supplement of paper PMC7156485
± gives the standard deviation of the averaged measurements.

Tested on: TDF
Assay: cell number relative to DMSO (% of DMSO); higher = more cells (less growth inhibition / toxicity)
Settings: concentration: 10 µM; 24 h
How it was run: (§1)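 For HCC1569 and TDF cells, compounds at 10 µM were applied for 24 h at 37 °C in triplicate in 384-well plates. Cells were fixed in 3.7% formaldehyde, stained for H1.0 and with DAPI, and imaged at ×10 over six fields per well. The endpoint, H1.0 nuclear intensity or cell number, is shown as percent of the plate control using the median of replicates. Positional effects were smoothed for HCC1569 only.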
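Wherever H1.0 immunofluorescence intensity relative to DMSO is given: TDF is a line of transformed human dermal fibroblasts of mesenchymal origin.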
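Wherever cell number relative to DMSO is given: TDF denotes transformed human dermal fibroblasts of mesenchymal origin.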

| SMILES | cell number |
| --- | --- |
| CCOC(=O)CNC(=O)[C@@H]1CCCN1C(=O)Cc1ccccc1 | 109 |
| COc1ccc(C2CC(c3ccccc3)=NN2c2ccc(S(N)(=O)=O)cc2)cc1 (stereo unspecified) | 97.9 |
| O=C(c1ccc2c(c1)OCCO2)N1CCCCC1 | 92.2 |
| CCCCCCCCCCCC1=C(O)C(=O)C=C(O)C1=O [Embelin] | 97.1 |
| CC#CC1(O)CCC2C3CCC4=CC(=O)CCC4=C3C(c3ccc(N(C)C)cc3)CC21C (stereo unspecified) [Mifepristone] | 111 ± 13 |
| CCCCCC=CCC(O)C=CC=CC=CC(O)CCCC(=O)O [5(S),12(R)-DIHETE all trans] | 97 |

Tested on: TDF
Assay: H1.0 immunofluorescence intensity relative to DMSO (% of DMSO); higher = stronger H1.0 induction, active = 120 or more
Settings: concentration: 10 µM; 24 h
How it was run: as §1

| SMILES | H1.0 immunofluorescence intensity |
| --- | --- |
| Cn1cnc2c(NCc3ccccc3)nc(NCCO)nc21 [Olomoucine] | 98.6 (inactive) |
| CCCCCC=CCC=CCCCCCCCC(=O)O [Linoleic acid] | 105 (inactive) |
| CCCn1c(=O)c2c(ncn2C)n(CCC)c1=O [1,3-Dipropyl-7-methylxanthine] | 93.1 (inactive) |
| CS(=O)(=O)O.CSc1ccc2c(c1)C(N1CCN(C)CC1)Cc1ccccc1S2 (stereo unspecified) [Methiothepin mesylate] | 111 (inactive) |
| CNCCC(Oc1ccc(C(F)(F)F)cc1)c1ccccc1 (stereo unspecified) [Fluoxetine] | 100 (inactive) |
| CC(N)(COP(=O)(O)O)C(=O)O (stereo unspecified) [2-methyl-O-phosphonoserine] | 96 (inactive) |
| CC1=C(C(=O)O)N2C(=O)C(NC(=O)C(N)C3=CCC=CC3)C2SC1 (stereo unspecified) [Cephradine] | 93.5 (inactive) |
| CN(C)c1nc(N(C)C)nc(N(C)C)n1 [Altretamine] | 100 (inactive) |
| C=C(CC)C(=O)c1ccc(OCC(=O)O)c(Cl)c1Cl [Ethacrynic Acid] | 95.9 (inactive) |
| Cl.Cl.NCCC(=O)NCCc1cnc[nH]1 [Carcinine dihydrochloride] | 94.6 (inactive) |
| CN(Cc1cnc2nc(N)nc(N)c2n1)c1ccc(C(=O)NC(CCC(=O)O)C(=O)O)cc1 (stereo unspecified) [Methotrexate] | 92.8 (inactive) |
| CSc1nc2ccc3nc(NC(=O)C(c4ccccc4)c4ccccc4)sc3c2s1 | 99.4 (inactive) |
| COc1ccccc1N1CCN(CCCNc2cc(=O)n(C)c(=O)n2C)CC1.Cl [Urapidil hydrochloride] | 92.7 (inactive) |
| CCOC(=O)OC(C)OC1=C(C(=O)Nc2ccccn2)N(C)S(=O)(=O)c2ccccc21 (stereo unspecified) [Ampiroxicam] | 99.6 (inactive) |
| CC1Cc2ccccc2N1NC(=O)c1ccc(Cl)c(S(N)(=O)=O)c1 (stereo unspecified) [Indapamide] | 88.5 (inactive) |
| CCCC(=O)Oc1ccc2[nH]c(C(=O)c3cc4ccccc4[nH]3)cc2c1 [PDGF Receptor Tyrosine Kinase Inhibitor II] | 87.9 (inactive) |
| COc1cc2ncnc(Nc3ccc(Cl)cc3F)c2cc1OC.Cl | 95.7 (inactive) |
| O=C(NCCCN1CCOCC1)c1cnn2c(-c3ccccc3)cc(-c3ccccc3)nc12 | 97.2 (inactive) |
| CCC=CCC=CCC=CCC=CCC=CCCCC(=O)O | 90.4 (inactive) |
| CN1CCN(C2Cc3ccccc3Sc3ccc(Cl)cc32)CC1.O=C(O)C=CC(=O)O (stereo unspecified) | 105 (inactive) |
| N=C(N)c1ccc(OCCCCCOc2ccc(C(=N)N)cc2)cc1 [Pentamidine] | 92.3 (inactive) |
| COc1ccc(-c2cc3c(C)nc(N)nc3n(C3CCC(OCCO)CC3)c2=O)cn1 (stereo unspecified) | 97.8 (inactive) |
| CN(C)CC(C)(C)CNc1nn2c(-c3ccccc3)nnc2cc1C1CCC1 | 99.9 (inactive) |
| S=C(NCc1ccc2c(c1)OCO2)N1CCN(c2ncnc3c2oc2ccccc23)CC1 | 103 (inactive) |
| CC1=C(C)C(=O)C(CCCCC#CCCCC#CCO)=C(C)C1=O | 104 (inactive) |
| O=C1c2ccccc2-c2n[nH]c3cccc1c23 [JNK Inhibitor II] | 90.5 (inactive) |
| COc1cc2ccc(=O)oc2cc1O [Scopoletin] | 101 (inactive) |
| CC(=O)NC(CSCC=C(C)CCC=C(C)C)C(=O)O (stereo unspecified) | 93 (inactive) |
| COc1ccc(CC(N)C(=O)NC2C(CO)OC(n3cnc4c(N(C)C)ncnc43)C2O)cc1 (stereo unspecified) [Puromycin] | 94 (inactive) |
| CCN1CCN(C(=O)NC(C(=O)NC2C(=O)N3C(C(=O)O)=C(CSc4nnnn4C)CSC23)c2ccc(O)cc2)C(=O)C1=O (stereo unspecified) [Cefoperazone acid] | 91.9 (inactive) |
